In the library only some 10% were active in any assay of this set; here they are far more common.
JMJD2A Tudor – blocks the human JMJD2A Tudor domain; Potency, µM (series often up to 114 µM), inactives show top-dose activity change, negative = inhibition, hits mostly inhibitors; O75164; AlphaScreen JMJD2A-Tudor / H3K4me3 peptide binding; 390,000 tested, 4.4% active; note: potency is the fitted concentration of half-maximal effect; % is set by controls: 0 for no effect and ±100 for the full control effect; nearly all actives have a fitted effect of over 50% in size
G9a inh – inhibitors of human histone lysine methyltransferase G9a; Q96KQ7; G9a H3K9 monomethylation, AlphaScreen, 2 h; Potency, µM (highest dose often 102 µM), for the others: at the top dose activity, negative = inhibition, hits mostly inhibitors; 350,000 tested, 8.8% active; AID 504332; note: potency is the fitted concentration of half-maximal effect; % is set by controls: 0 for no effect and ±100 for the full control effect; nearly all actives have a fitted effect of over 75% in size
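Enzyme 20 nM + cpd, 15 min RT; add b-H3K9 pep 500 nM / SAM 20 uM; 2 h RT; anti-H3K9me1 Ab 0.5 ug/mL + SA donor / anti-rabbit acceptor beads 20 ug/mL each, 10 min; AlphaScreen read.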
Six1-Eya2 inh – blocks human Six1 binding to Eya2; Q15475+O00167; AID 651725; activity change, % (test concentration not listed); 360,000 tested, 0.56% active; AlphaScreen GST-Six1/His-Eya2 binding, biochemical; active compounds read low; in the data active = activity change below about -65%; inconclusive = mostly about -30% to -63%; note: % is set by controls: 0 for no effect and ±100 for the full control effect
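Homogeneous AlphaScreen proximity assay pairing GST-Six1 with His-tagged Eya2 (added as 5X mix: 250 nM and 500 nM) in 50 mM Tris pH 8.0, 300 mM NaCl, 1 mM TCEP. Glutathione donor and nickel acceptor beads; 1 h, 37 °C, dark.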
HP1b chromo inh – HP1-beta chromodomain-methylated histone interaction inhibition; P83916; AlphaScreen HP1-beta / biotin-H3K9me3 peptide binding; Potency, µM (doses to about 114 µM), inactives show top-dose activity change, negative = inhibition, hits mostly inhibitors; 390,000 tested, 0.56% active; note: potency is the fitted concentration of half-maximal effect; nearly all actives have a fitted effect of over 70% in size
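HP1-beta protein (50 nM final) preincubated 30 min at room temperature with biotinylated H3(1-18)K9me3 peptide (50 nM) in PBS pH 7.4, 0.01% Tween-20, then compound added for 30 min. AlphaScreen streptavidin donor/nickel chelate acceptor beads (10 ug/mL final), 30 min dark, luminescence read.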
CtBP-E1A inh – inhibitors of CtBP/E1A interaction. AlphaScreen GST-E1A/His-CtBP binding, 1536-well; active compounds read low. activity change, % (concentration not given with the values). 340,000 tested, 0.49% active; in the data active = activity change below about -65%; inconclusive = mostly about -30% to -63%; note: % is set by controls: 0 for no effect and ±100 for the full control effect
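In 5 uL wells, 23 nL compound meets equimolar GST-E1A and His-CtBP (5X stock 125 nM each) for 2 h, 37 °C. Beads (5X, 50 ug/mL) then 1 h, 37 °C, dark.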
BAZ2B inh – blocks human BAZ2B; AlphaScreen BAZ2B-H3K14Ac peptide displacement; Potency, µM (top dose mostly 114 µM), for the others: at the top dose activity change, negative = inhibition, usual class: inhibitors; 360,000 tested, 4.4% active; AID 504333; note: potency is the fitted concentration of half-maximal effect; % is set by controls: 0 for no effect and ±100 for the full control effect; nearly all actives have a fitted effect of over 60% in size
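AlphaScreen displacement: compounds (up to 110uM) incubated 30 min at room temperature with a preformed 50 nM BAZ2B/50 nM biotinylated H3K14Ac peptide complex in PBS pH 7.4 with Tween-20. Donor and acceptor beads at 10 ug/mL final added, 20 min light-protected before reading.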
* hit, by the source's call; ? = inconclusive; · = no result given; [ ] = remark or other dose. Unless noted, calls come from the whole dose curve; as a rule, active = well fitted inhibition curve with a large enough effect; inconclusive = small, poorly fitted or top-dose-only effect; inactive = no such curve, though single readings can be large or run the other way.

SMILES	JMJD2A Tudor	G9a inh	Six1-Eya2 inh	HP1b chromo inh	CtBP-E1A inh	BAZ2B inh
Cc1cccnc1NC(=S)Nc1ccc(F)cc1F	-8%	50µM*	-3	-12%	-10	?
Cc1ccccc1/C=C/c1cccc[n+]1C	-5%	?	-2	22%	·	-35%
CC1(C)CC(=O)C(Sc2nnc(-c3ccc(O)cc3)n2CC2CCCO2)C(=O)C1 (stereo unspecified)	-21%	28µM*	6	42%	6	?
COc1cc(NC(=O)c2sc3nc4n(c(=O)c3c2C)CCCCC4)cc(OC)c1OC	7%	9%[59 µM]	·	30%	·	-1%
COC(=O)c1ccc2c(=O)[nH]c(CN3c4ccccc4CC3C)nc2c1 (stereo unspecified)	-30%	11µM*	-11	8%	-5	-29%
Cc1ccc2[nH]c(O)c(N=Nc3ccccc3C)c2c1	?	8.9µM*	13	71µM*	-1	?
CNC(=O)c1ccsc1NC(=O)C1CCCN1S(=O)(=O)c1cccs1 (stereo unspecified)	-10%	-28%	4	-2%	-2	-6%
Cn1c(O)c(N=Nc2ccc(F)cc2)c2ccccc21	-31%	25µM*	-11	?	-2	-3%
CCOC(CNc1ncnc2sc(-c3ccccc3)cc12)OCC	17%	31%	9	64%	4	8%
CCN(CC)S(=O)(=O)c1ccc(N2CCOCC2)c(NC(=O)CC(C)(C)C)c1	-28%	79µM*	6	5%	6	12%
CCC1CCCCN1S(=O)(=O)c1ccc([N+](=O)[O-])cc1 (stereo unspecified)	-36%	71µM*	-14	-1%	?	?
CC1Cc2ccccc2N1C(=O)CN1C(=O)NC2(CCCCC2)C1=O (stereo unspecified)	-15%	-14%[12.7 µM]	4	26%	·	7%
Cc1ccc(-n2cc(-c3ccccc3)[nH]c2=O)cc1F	-27%	?	0	34%	8	2%
COc1cccc(CN2CCCCC2C(=O)O)c1 (stereo unspecified)	-18%	9%	8	18%	6	-1%
CCc1ccc(CNC(=O)c2ccc(NC(=O)N3CCCCc4ccccc43)cc2)cc1	-24%	7%[59 µM]	·	-13%	·	-3%
O=C(NCCc1ccccc1)C(=O)NCC(c1cccs1)S(=O)(=O)c1cccs1 (stereo unspecified)	-5%	?	·	27%	·	-1%
O=C(CNC(=O)c1ccccc1)NCCc1ccc(O)c(O)c1	·	8.9µM*	·	·	·	-19%
CCN(CC)c1ccc(/C=C(\C#N)C(N)=O)cc1	1%	14%	-1	13%	6	-25%
COc1cc(-c2c(C(C)=O)c(C)nc3c2C(=O)c2ccccc2-3)cc(OC)c1OC	5%	7%	-3	15%	10	-1%
COc1ccc2c(-c3ccc(OCCN4CCOCC4)cc3)c(-c3ccccc3OC)sc2c1	?	·	-23	-17%	-28	·
COC(=O)[C@]12CCCCC=C1N(Cc1ccco1)C(=O)[C@H](CC(=O)NCc1ccc(OC)c(OC)c1)C2	·	·	2	·	1	·
Nc1ccccc1SCC(=O)N1CCc2ccccc21	-15%	10%[12.7 µM]	5	5%	-2	-3%
CCCn1c(=O)c2ccccc2n2c(SCC(=O)NCc3cccs3)nnc12	25µM*	?	-2	2%	-6	-1%
COc1ccccc1CNC(=O)CSc1ccsc1[N+](=O)[O-]	-26%	50µM*	-4	55%	-21	?
CN(C)c1ccc(CN(C)C2CCCCC2)cc1	-31%	50µM*	-15	1%	9	?
SMILES	JMJD2A Tudor	G9a inh	Six1-Eya2 inh	HP1b chromo inh	CtBP-E1A inh	BAZ2B inh
O=C1CC(c2ccccc2)Sc2ccccc2N1 (stereo unspecified)	-4%	45µM*	-1	38%	-6	-2%
Cc1nc(C(=O)NNC(=O)c2ccccc2)c(C(F)(F)F)o1	?	4.5µM*	0	55%	6	-33%
COc1ccc(C(=S)N2CCNCC2)cc1	0%	2%[59 µM]	4	10%	-2	6%
CCC(CC)c1nnc(NC(=O)c2ccc3c(c2)OCO3)s1	-18%	22µM*	11	?	0	-11%
O=C(CN1C(=O)/C(=C/c2ccccc2)SC1=S)Nc1ncc(Cc2ccccc2)s1	-26%	50µM*	?	-20%	-22	-34%
C[C@H](CO)N1C[C@H](C)[C@H](CN(C)Cc2ccncc2)Oc2cc(-c3ccccc3F)ccc2S1(=O)=O	·	·	-3	·	6	·
Cc1ccccc1-n1c(SCC(=O)c2c(N)n(C3CC3)c(=O)[nH]c2=O)nnc1N1CCOCC1	-11%	10µM*	4	21%	·	-2%
CCc1ccc(OCCOCC(O)CN(CCO)CCO)cc1 (stereo unspecified)	-17%	-11%[59 µM]	13	20%	20	-3%
CCOC(=O)c1c(C)c(-c2ccccc2)n(CC(=O)Nc2ccc(OCC)cc2)c1C	-7%	-2%[59 µM]	·	17%	·	5%
CC1CN(S(=O)(=O)c2ccc(C(=O)NC3CCCCC3)cc2)CC(C)O1 (stereo unspecified)	-5%	·	7	44%	13	·
CCOc1ccc(/C(O)=C2/C(=O)C(=O)N(c3nc(C)c(C)s3)C2c2ccco2)cc1 (stereo unspecified)	?	45µM*	-3	6%	-1	-37%
O=C(O)/C=C/c1cccnc1	-3%	16%[59 µM]	-19	27%	2	-3%
Cc1cc(C)c2c(N=NN3CCCCC3)[nH]nc2n1	-1%	45µM*	1	14%	-6	-12%
CCN(CC)S(=O)(=O)c1cc([N+](=O)[O-])ccc1NNC(=O)Nc1ccccc1OC	?	28µM*	-19	7%	-13	?
CN(CC(=O)Nc1ccc(N2CCOCC2)cc1)C(=O)c1cc(F)c(F)cc1Cl	-19%	8%[0.501 µM]	1	-17%	6	-2%
O=C(NC1CCCCC1)C(c1ccncc1)N(C(=O)Cn1nnc(-c2cccs2)n1)C1CCCC1 (stereo unspecified)	-28%	22µM*	-1	5%	-7	4%
Cc1csc(NC(=O)C2CSC3(C)CCC(=O)N23)n1 (stereo unspecified)	-5%	·	6	42%	6	-8%
CCN1CCN(C(=O)c2cnn(-c3ccc(F)cc3)c2-n2cccc2)CC1	1%	6%[59 µM]	·	43%	·	-2%

Screens deposited in PubChem BioAssay by National Center for Advancing Translational Sciences (NCATS).
